From PubChem
Hits are enriched below; roughly 11% of the tested compounds scored in any of these assays.
HP1b chromo inh: blocks HP1-beta chromodomain binding to methylated histone tails | P83916 | AlphaScreen HP1-beta / biotin-H3K9me3 peptide binding | Potency, µM (series often up to 114 µM), actives largely listed as inhibitors | 390,000 compounds, 0.56% hits; further: nearly all actives have a fitted effect of over 70% in size
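AlphaScreen: HP1-beta (50 nM) preformed 30 min with biotin-H3(1-18)K9me3 peptide (50 nM) in PBS pH 7.4, 0.01% Tween-20. Compound added for 30 min at RT, then streptavidin donor/nickel chelate acceptor beads (10 ug/mL) for 30 min.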
BAZ2B block: BAZ2B (human) inhibition; 360,000 compounds, 4.4% hits; Potency, µM (top dose mostly 114 µM), actives largely listed as inhibitors; AlphaScreen BAZ2B-H3K14Ac peptide displacement; further: nearly all actives have a fitted effect of over 60% in size
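Inhibition is scored as reduced AlphaScreen emission. The BAZ2B/b-H3(5-23)K14Ac complex (50 nM each) in PBS pH 7.4, 0.01% Tween-20 meets compound (up to 110 uM) for 30 min at RT before bead addition.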
PLK1 PBD inh: inhibitors of human PLK1 polo-box domain binding. P53350. Plk1 PBD binding of FITC phosphopeptide, fluorescence polarization. Potency, µM, most hits filed as inhibitors. 360,000 compounds, 2.8% hits. AID 720504; further: series mostly up to about 57 µM; nearly all actives have a fitted effect of over 65% in size
Target sequence (P53350 whole entry, looked up, the tested form may be a part): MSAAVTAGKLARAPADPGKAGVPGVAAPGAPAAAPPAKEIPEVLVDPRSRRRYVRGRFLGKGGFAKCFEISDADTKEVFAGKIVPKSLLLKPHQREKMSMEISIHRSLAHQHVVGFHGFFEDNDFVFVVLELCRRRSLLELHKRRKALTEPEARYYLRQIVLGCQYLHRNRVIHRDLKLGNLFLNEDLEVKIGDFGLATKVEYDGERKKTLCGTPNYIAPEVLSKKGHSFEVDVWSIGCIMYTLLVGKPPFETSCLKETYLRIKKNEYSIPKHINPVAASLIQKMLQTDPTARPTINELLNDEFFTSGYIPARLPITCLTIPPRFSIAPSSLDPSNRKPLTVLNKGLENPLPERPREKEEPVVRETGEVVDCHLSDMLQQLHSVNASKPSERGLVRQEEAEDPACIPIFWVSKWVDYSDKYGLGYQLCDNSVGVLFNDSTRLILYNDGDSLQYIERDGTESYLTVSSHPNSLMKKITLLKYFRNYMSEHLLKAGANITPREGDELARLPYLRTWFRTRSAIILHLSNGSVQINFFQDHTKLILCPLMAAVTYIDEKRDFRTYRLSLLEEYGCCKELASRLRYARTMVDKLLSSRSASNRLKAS
JMJD2A Tudor inh: JMJD2A Tudor domain (human) inhibition | O75164 | AlphaScreen JMJD2A-Tudor / H3K4me3 peptide binding | Potency, µM (titrated, usually from 114 µM), usual class: inhibitors | 390,000 compounds, 4.4% hits | AID 504339; further: nearly all actives have a fitted effect of over 50% in size
VDR inh: blocks the human vitamin D receptor; P11473; VDR-SRC2-3 peptide fluorescence polarization, 2 h; Potency, µM, most hits filed as inhibitors; 400,000 compounds, 0.93% hits
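Compounds are added to VDR with labelled SRC2-3 coactivator peptide and held 2 h at room temperature. Inhibition of the VDR–peptide interaction is then read as a change in fluorescence polarization.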
G9a block: inhibitors of human histone lysine methyltransferase G9a. Q96KQ7. G9a H3K9 monomethylation, AlphaScreen, 2 h. Potency, µM (top dose mostly 102 µM), actives largely listed as inhibitors. 350,000 compounds, 8.8% hits. AID 504332; further: nearly all actives have a fitted effect of over 75% in size
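Using a bead-based AlphaScreen, monomethylated H3K9 product from 2 h room-temperature reactions (G9a 20 nM, peptide 500 nM, SAM 20 uM) was detected with 0.5 ug/mL rabbit anti-H3K9me1 antibody.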
Large screens that a line does not name were inactive. The call rests on the fitted dose curve; in most records, active means well fitted curve in the direction sought with a large enough effect; inconclusive means small, poorly fitted or top-dose-only effect, or another doubt; inactive means no such curve, though single readings can be large; an effect the other way counts as inactive or inconclusive.

Cc1ccc(NC(=O)C2(C)CCN2C(=O)Cc2cc(F)ccc2F)cc1 (stereo not drawn)	none (no result: HP1b chromo inh, BAZ2B block, JMJD2A Tudor inh, VDR inh, G9a block)
CC(C)CC(NC(=O)OCc1ccccc1)C(=O)NC(Cc1ccccc1)C(=O)CCl (stereo not drawn)	VDR inh 71µM (no result: BAZ2B block, G9a block)
COc1ccc2nc(N3C(=O)C(O)=C(C(=O)c4ccco4)C3c3ccccc3OC)sc2c1 (stereo not drawn)	BAZ2B block inconclusive, PLK1 PBD inh inconclusive, G9a block 35µM
CN(C)C(=O)c1ccc(-c2ccc3ncnc(NC4CCNCC4)c3c2)cc1	none (no result: HP1b chromo inh, BAZ2B block, PLK1 PBD inh, JMJD2A Tudor inh, G9a block)
O=C(NCc1ccncc1)C(=O)N/N=C/c1ccccn1	none
CCN(CCNC(=O)C1CCN(c2nnc(-n3cccc3)s2)CC1)c1ccccc1	G9a block 15.8µM
C=CCN(CC=C)C(=S)NC(=O)/C=C/c1ccc(C)cc1	none
CSCC[C@H](NC(=O)CNC(=O)CNC(=O)[C@H](CO)NC(=O)[C@H](CCCNC(=N)N)NC(=O)[C@H](CO)NC(=O)[C@H](CC(C)C)NC(=O)[C@H](CC(C)C)NC(=O)CNC(=O)[C@H](C)NC(=O)[C@H](CC(C)C)NC(=O)[C@H](CCCNC(=N)N)NC(=O)[C@H](Cc1cnc[nH]1)NC(=O)[C@@H](NC(=O)[C@@H](N)C(C)C)[C@@H](C)O)C(=O)N[C@H](C(=O)N[C@@H](CCCCN)C(=O)N[C@@H](CO)C(=O)N[C@@H](CC(N)=O)C(=O)N[C@@H](Cc1ccccc1)C(=O)N[C@H](C(=O)N1CCC[C@H]1C(=O)N[C@H](C(=O)N[C@@H](CC(N)=O)C(=O)N[C@H](C(=O)NCC(=O)N[C@@H](CO)C(=O)N[C@@H](CCCCN)C(=O)N[C@@H](C)C(=O)N[C@@H](Cc1ccccc1)C(N)=O)C(C)C)[C@@H](C)O)C(C)C)C(C)C	none (no result: HP1b chromo inh, BAZ2B block, PLK1 PBD inh, JMJD2A Tudor inh, G9a block)
CC(C)COC(=O)N1CCCCC1c1cc(C(=O)Nc2ccc3c(c2)OCO3)no1 (stereo not drawn)	none (no result: HP1b chromo inh, BAZ2B block, JMJD2A Tudor inh, VDR inh, G9a block)
COc1ccc(-c2sc3ccc(OC)cc3c2C#CCCO)cc1	G9a block 35.5µM
CCn1c(SCC(=O)Nc2cccc(OC)c2)nc2ccccc2c1=O	none
CCc1c(C)sc(NC(=O)c2cc(-c3ccc(O)cc3)on2)c1C#N	PLK1 PBD inh 18.9µM, VDR inh inconclusive, G9a block 44.7µM
O=C(COc1ccc2c(c1)CCC2)N1CCc2ccccc21	HP1b chromo inh inconclusive, PLK1 PBD inh 3.77µM, JMJD2A Tudor inh 39.8µM, VDR inh inconclusive
O=C(O)CCC(=O)NNC(=O)c1ccc([N+](=O)[O-])cc1	PLK1 PBD inh 23.8µM, VDR inh inconclusive
C/C(=C\C(=O)c1ccc(C)cc1)Nc1cccc(O)c1	BAZ2B block 50µM, JMJD2A Tudor inh inconclusive, G9a block 50µM
N#CCC(=O)Nc1ccc(C(=O)NNC(=S)NC2CCCCC2)cc1	none (no result: BAZ2B block, G9a block)
COc1ccc(/C=N/N2CCN(c3ccccc3)CC2)cc1Br	none
O=C(CCc1ccccc1)NC(=S)Nc1ccccc1Br	VDR inh inconclusive
Cc1cccc(N=Nc2ccc(O)c3ncccc23)c1	HP1b chromo inh inconclusive, BAZ2B block 8.9µM, JMJD2A Tudor inh 32µM, G9a block 7.1µM
O=C(OCc1cc(=O)n2nc(-c3cccs3)sc2n1)c1ccccc1Br	none (no result: PLK1 PBD inh)
COc1cccc(Nc2n[nH]c(=S)s2)c1	HP1b chromo inh inconclusive, BAZ2B block inconclusive, PLK1 PBD inh 24µM, JMJD2A Tudor inh 3.2µM, VDR inh inconclusive, G9a block 1.4µM
N#CC1=C(N)N(c2ccccc2C#N)C2=C(C(=O)CCC2)C1c1ccsc1 (stereo not drawn)	BAZ2B block 56.2µM, G9a block inconclusive
O=[N+]([O-])c1ccccc1COc1ccc(Cl)c2cccnc12	PLK1 PBD inh 24µM
CN(CC(=O)Nc1ncn[nH]1)S(=O)(=O)c1ccc(Br)cc1	BAZ2B block inconclusive, JMJD2A Tudor inh inconclusive
CCOC(=O)c1c(C)[nH]c(C)c1S(=O)(=O)N1CCC(C(=O)N2CCN(c3cccc(C)c3)C(C)C2)CC1 (stereo not drawn)	BAZ2B block 79.4µM, JMJD2A Tudor inh inconclusive (no result: PLK1 PBD inh)
O=C(CSc1nc(-c2ccc(F)cc2)[nH]c1-c1ccc(F)cc1)Nc1ccc2c(c1)OCO2	BAZ2B block inconclusive (no result: PLK1 PBD inh)
CC(C)[C@H](NC(=O)OCc1ccccc1)C(=O)NC(C=O)Cc1ccccc1 (stereo partly drawn)	G9a block inconclusive
COc1ccc(-n2nc(C(=O)NCCc3ccc(OC)c(OC)c3)c3c4ccccc4n(C)c3c2=O)cc1Cl	none (no result: BAZ2B block, PLK1 PBD inh)
C=CCn1c(SCc2ccccc2F)nc2cc(C(=O)O)ccc2c1=O	BAZ2B block inconclusive
O=C(O)c1ccccc1NC(=O)c1cc2ccccc2oc1=O	G9a block 50µM
O=S(=O)(c1ccccc1)N1N=C(c2ccc(Cl)cc2)CC1c1ccco1 (stereo not drawn)	G9a block 45µM
COc1ccc(OCc2nnnn2-c2ccccc2)cc1	none
COc1cc(C2C(C(C)=O)=C(O)C(=O)N2CCN2CCOCC2)ccc1O (stereo not drawn)	G9a block 50.1µM
COc1ccc(C2=Nn3c(nnc3-c3ccc(OC)c(OC)c3)SC2)cc1	none (no result: HP1b chromo inh, BAZ2B block, PLK1 PBD inh, VDR inh, G9a block)
Oc1ccc(N=Nc2ccc3c(c2)OCCO3)c2ncccc12	BAZ2B block inconclusive, JMJD2A Tudor inh inconclusive, G9a block 11µM
Cc1n[nH]c(=O)c2c(NC(=O)CSc3nn(-c4ccc(F)cc4)c(=S)s3)oc(C)c12	PLK1 PBD inh inconclusive, VDR inh inconclusive
O=c1c(-n2cncn2)c[nH]n1-c1cccc(Cl)n1	HP1b chromo inh inconclusive, BAZ2B block 50.1µM, JMJD2A Tudor inh 50.1µM, G9a block inconclusive
COc1ccc([N+](=O)[O-])cc1NC(=O)CCN1CCOCC1	PLK1 PBD inh 30µM
CC(Cl)C(=O)c1ccc2c(c1)CCN2C(=O)C1CC1 (stereo not drawn)	PLK1 PBD inh 19µM
COc1cccc(-n2nnc3c(=O)n(CC(=O)Nc4cc(C)on4)cnc32)c1	none
CCOc1ccc2nc(SC3CC(=O)N(c4ccc(OC)cc4OC)C3=O)sc2c1 (stereo not drawn)	G9a block 31.6µM
S=c1[nH]nc(Cc2ccccc2)n1-c1ccc(Cl)cc1	JMJD2A Tudor inh 79µM, G9a block inconclusive
C[C@@H]1O[C@@H](O[C@H]2[C@H](O)[C@@H](O)[C@H](Oc3c(-c4ccc(O)cc4)oc4cc(O)cc(O)c4c3=O)O[C@@H]2CO)[C@H](O)[C@H](O)[C@H]1O	none (no result: BAZ2B block, G9a block)
O=C1c2ccccc2C(=O)N1Nc1ccccc1	none
COc1ccc(N2CCN(C(=O)CCCOc3cc(=O)n(C)c4ccccc34)CC2)cc1	BAZ2B block inconclusive, JMJD2A Tudor inh inconclusive, G9a block 79µM
O=c1cnnc(N/N=C/c2ccc3c(c2)OCO3)[nH]1	G9a block 45µM
O=C(Cn1nc(C(=O)O)c2ccccc2c1=O)Nc1cc(C(F)(F)F)ccc1-n1cncn1	none
CCn1c(C)c(C)c2cc(C(=O)NCCc3ccco3)ccc21	BAZ2B block inconclusive, JMJD2A Tudor inh inconclusive, G9a block 50µM
Cc1ccc(NC(=S)N(CCCN2CCCC2)Cc2cccn2Cc2ccc(Cl)cc2)cc1Cl	BAZ2B block inconclusive, JMJD2A Tudor inh inconclusive, G9a block 31.6µM
Cc1cc(=O)c2cc(C(=O)c3ccccc3)ccc2[nH]1	none
Cc1c(NC(=S)N/N=C\c2ccccc2O)c(=O)n(-c2ccccc2)n1C	BAZ2B block 3.2µM, JMJD2A Tudor inh 40µM
Cc1nnc(NC(=O)c2ccccc2Br)s1	none
COc1cc(OC)cc(C(=O)N2CCC(C(=O)NCCc3ccccc3)CC2)c1	none (no result: G9a block)
